VDR inh = inhibitors of human vitamin D receptor; 400,000 compounds, 0.93% hits; Potency, µM, hits mostly inhibitors; VDR-SRC2-3 peptide fluorescence polarization, 2 h
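Reagent solutions, kept cold and dark, are dispensed first; compounds are then pinned in at 23 nl, plates briefly spun, and incubated 2 h at ambient temperature. Inhibition of VDR–SRC2-3 peptide binding is read by fluorescence polarization.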
GCN5L2 inh = blocks human GCN5L2 histone acetyltransferase; GCN5L2 HAT assay, ThioGlo1 CoA-SH fluorescence; AID 504327; Potency, µM (highest dose often 58.9 µM), hits mostly inhibitors; Q92830; 390,000 compounds, 0.21% hits
Target sequence (Q92830 whole entry, looked up): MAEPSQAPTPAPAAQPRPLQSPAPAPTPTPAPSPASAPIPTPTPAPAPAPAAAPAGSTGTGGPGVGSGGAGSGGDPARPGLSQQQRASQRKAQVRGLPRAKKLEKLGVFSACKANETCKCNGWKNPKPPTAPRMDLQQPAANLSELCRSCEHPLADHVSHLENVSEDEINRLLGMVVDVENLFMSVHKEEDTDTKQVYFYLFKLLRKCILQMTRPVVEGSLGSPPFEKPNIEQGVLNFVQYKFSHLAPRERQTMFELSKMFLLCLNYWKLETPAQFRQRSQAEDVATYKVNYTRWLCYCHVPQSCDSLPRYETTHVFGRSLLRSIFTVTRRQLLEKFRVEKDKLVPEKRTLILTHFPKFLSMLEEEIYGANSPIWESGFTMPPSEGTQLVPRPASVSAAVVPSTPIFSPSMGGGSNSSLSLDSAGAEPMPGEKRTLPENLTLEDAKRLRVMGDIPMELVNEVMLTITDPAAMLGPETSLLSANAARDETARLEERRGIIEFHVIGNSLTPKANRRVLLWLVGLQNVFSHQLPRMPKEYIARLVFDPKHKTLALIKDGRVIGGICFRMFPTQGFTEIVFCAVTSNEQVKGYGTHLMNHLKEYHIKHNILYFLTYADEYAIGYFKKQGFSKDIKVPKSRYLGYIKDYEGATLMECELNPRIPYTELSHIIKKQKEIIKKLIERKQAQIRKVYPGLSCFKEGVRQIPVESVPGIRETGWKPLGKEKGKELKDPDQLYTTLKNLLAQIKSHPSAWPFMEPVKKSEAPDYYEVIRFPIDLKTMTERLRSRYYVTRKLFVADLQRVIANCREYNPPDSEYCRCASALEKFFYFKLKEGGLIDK
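ThioGlo1-coupled HAT assay: 20nM GCN5L2, 70uM acetyl-CoA, 75uM H3(1-25) peptide, pH 7.5. Fluorescence read at 340/540nm at start and after 20 min at room temperature.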
TDP1 cell noCPT = qHTS for Inhibitors of human tyrosyl-DNA phosphodiesterase 1 (TDP1): qHTS in cells in absence of CPT; 420,000 compounds, 15% hits; Potency, µM (series often up to 46.2 µM), hits mostly inhibitors; DT40 Tdp1-/- hTDP1 cells, no CPT, ATP luminescence, 48 h; AID 686978, 2013; further: nearly all actives have a fitted effect of over 55% in size
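Chicken DT40 Tdp1-/- cells stably complemented with human TDP1 were seeded at 400 cells/well with DMSO in place of 20 nM camptothecin. After compound pinning, cells grew at least 48 hr at 37 °C; viability read by CellTiter-Glo luminescence.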
TDP1 inh = blocks human tyrosyl-DNA phosphodiesterase 1. AID 485290. recombinant TDP1, AlphaScreen DNA substrate cleavage. Potency, µM (highest dose often 130 µM), most hits filed as inhibitors. 350,000 compounds, 0.28% hits; further: nearly all actives have a fitted effect of over 40% in size
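Tdp1 1 nM final; 15 min RT w/ cpd; substrate 15 nM, 5 min; beads 10 ug/ml, 10 min; AlphaScreen read. Neg ctrl: no enzyme.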
PLK1 PBD inh = blocks phosphopeptide binding to human PLK1 polo-box domain. P53350. Plk1 PBD binding of FITC phosphopeptide, fluorescence polarization. Potency, µM, usual class: inhibitors. 360,000 compounds, 2.8% hits; further: series mostly up to about 57 µM; nearly all actives have a fitted effect of over 65% in size
DT40 TDP1 CPT = growth inhibition of DT40 Tdp1-/-;hTDP1 cells with camptothecin (screen for TDP1 inhibitors) | Potency, µM (top dose mostly 46.2 µM), actives largely listed as inhibitors | 420,000 compounds, 12% hits | AID 686979 | chicken DT40 Tdp1-/-;hTDP1 cells + 20 nM CPT, ATP luminescence, 48 h; further: nearly all actives have a fitted effect of over 55% in size
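Chicken DT40 Tdp1-/- cells complemented with human TDP1, 400 cells/well, exposed to compounds plus 20 nM camptothecin for at least 48 h at 37 C; viability read as ATP content by CellTiter-Glo luminescence.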
Large screens that a line does not name were inactive. Compounds with a hit are over-represented: about 18% of the library has one in this group of screens. The call rests on the fitted dose curve; in most records, active means well fitted curve in the direction sought with a large enough effect; inconclusive means small, poorly fitted or top-dose-only effect, or another doubt; inactive means no such curve, though single readings can be large; an effect the other way counts as inactive or inconclusive.

COc1cc(C(=O)O/N=C2\C=CC(=O)C=C2C)cc(OC)c1OC	TDP1 cell noCPT inconclusive, PLK1 PBD inh inconclusive, DT40 TDP1 CPT 12µM
CCOC(=O)N1CCC(NC(=O)c2cnn(-c3ccc(F)cc3)c2-n2cccc2)CC1	none (no result: TDP1 cell noCPT, PLK1 PBD inh, DT40 TDP1 CPT)
COC(=O)N1CCC2(CC1)CCN(c1ccccn1)CC2	none (no result: TDP1 inh, PLK1 PBD inh)
CCC(c1nnnn1Cc1ccccc1)N1CCN(C/C=C/c2ccccc2)CC1 (stereo not given)	TDP1 cell noCPT 14.6µM, DT40 TDP1 CPT inconclusive (no result: VDR inh, GCN5L2 inh, TDP1 inh)
COc1ccccc1CNc1nc(-c2cccnc2)nc2ccccc12	TDP1 cell noCPT inconclusive, DT40 TDP1 CPT inconclusive (no result: TDP1 inh, PLK1 PBD inh)
CCCOC(=O)c1cc(-c2ccc(/C=C3/C(=O)N(C)C(=O)C(C#N)=C3C)o2)ccc1Cl	VDR inh 50.1µM, TDP1 cell noCPT inconclusive, PLK1 PBD inh 18.9µM, DT40 TDP1 CPT inconclusive (no result: GCN5L2 inh, TDP1 inh)
COc1ccc(CCC(=O)NNC(=O)c2ccc(OC)cc2)cc1	none
O=C(NN=Cc1ccccc1)C(Oc1ccccc1)c1ccccc1 (stereo not given)	TDP1 cell noCPT inconclusive, DT40 TDP1 CPT inconclusive (no result: GCN5L2 inh, TDP1 inh)
COc1ccc(-c2noc(CSc3nnc(-c4ccncc4)n3-c3ccc(C)cc3)n2)cc1OC	DT40 TDP1 CPT 16µM (no result: PLK1 PBD inh)
O=C(c1cc(C(F)(F)F)cc(C(F)(F)F)c1)N1CCC2(CCCN(Cc3ccccc3)C2)CC1	none (no result: TDP1 inh, PLK1 PBD inh)
Cc1cccc(COCC(Cc2ccccc2)N2CCN(C(=O)c3ccc(Cl)c(Cl)c3)CCC2=O)c1 (stereo not given)	TDP1 cell noCPT inconclusive, DT40 TDP1 CPT 20.6µM
CCOC(=O)c1cccc(NC(=O)Nc2ccc3c(c2)N(C)C(=O)c2ccccc2S3)c1	TDP1 cell noCPT inconclusive, DT40 TDP1 CPT 21µM (no result: PLK1 PBD inh)
CCn1c(C)c(P(=O)(N2CCOCC2)N2CCOCC2)c2ccccc21	none
Nc1nc(N)c2cc([N+](=O)[O-])ccc2n1	TDP1 cell noCPT inconclusive (no result: GCN5L2 inh, TDP1 inh)
COc1ccc(-c2coc3ccc(OC4OC(COC(C)=O)C(OC(C)=O)C(OC(C)=O)C4OC(C)=O)c(OC(C)=O)c3c2=O)cc1 (stereo not given)	TDP1 cell noCPT 8.4µM, DT40 TDP1 CPT inconclusive (no result: VDR inh, GCN5L2 inh, PLK1 PBD inh)
COc1ccccc1CCNC(=O)COc1cccc2c1OC(C)(C)C2	TDP1 cell noCPT 23µM (no result: TDP1 inh)
O=C(c1cccc(C(F)(F)F)c1)C1CCCN(Cc2cccn2-c2ccccn2)C1 (stereo not given)	TDP1 cell noCPT 14.6µM, DT40 TDP1 CPT 14.6µM
NC(=O)CCCc1nc(-c2ccccc2Cl)no1	none
CCOc1ccccc1NC(=O)Nc1ccc(Br)cc1C	none
Cc1cc(C(=O)N(C2CCCCC2)C2CCCCC2)no1	TDP1 cell noCPT 8.2µM, DT40 TDP1 CPT 13µM
CCOc1ccc(CNC(=O)c2cc(=O)[nH]c3ccc(S(=O)(=O)N4CCCC4)cc23)cc1	none (no result: PLK1 PBD inh)
CCc1ccc(/C=C2/C(=O)N(CC)C(=S)N2C)s1	PLK1 PBD inh 24µM
O=C1CC(c2ccc(O[C@@H]3OC(CO)[C@@H](O)C(O)C3O)cc2)Oc2cc(O)ccc21 (stereo not given in full)	none (no result: GCN5L2 inh, PLK1 PBD inh)
CC(=O)Nc1ccc(S(=O)(=O)NC2(C(F)(F)F)NC(=O)N(CCc3ccc(F)cc3)C2=O)cc1 (stereo not given)	none (no result: PLK1 PBD inh)
CCCOc1ccccc1C1C(C(=O)Nc2ccccc2)=C(C)Nc2nnnn21 (stereo not given)	none (no result: PLK1 PBD inh)
